PubChem BioAssay (NCATS)
Results filed as inconclusive are left out. Unmarked numbers belong to inactive results. Calls of active or inactive are those of the source. Calls come from the whole dose curve; as a rule, active = well fitted inhibition curve with a large enough effect; inconclusive = small, poorly fitted or top-dose-only effect; inactive = no such curve, though single readings can be large or run the other way.

test: NS1 protein of Zika virus - qHTS assay to identify small molecule inhibitors in human HEK 293 cells (AID 1347053); conditions: HEK293 ZIKV MR766 infection, NS1 TR-FRET, 24 h; series mostly up to 46.1 µM; activity change, negative = inhibition: at the top concentration;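 note: plate controls were infected untreated cells for no effect and uninfected cells for full effect; nearly all actives have a fitted effect of over 55% in size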
From the text: National Center for Advancing Translational Sciences [NCATS]
Johns Hopkins University School of Medicine
The non-structural 1 (NS1) protein of zika virus is known to associate with the viral replication complex. This cell-based TR-FRET ZIKV NS-1 assay measures the increased NS-1 protein in human HEK 293 cells after a 24-hour Zika virus infection by a TR-FRET assay readout. A decrease in the Time-resolved fluorescence energy transfer (TR-FRET) signal in this assay by small molecule treatment indicates an inhibitory effect of the small molecule on the expression of Zika virus NS1 correlating with Zika virus replication.
HEK 293 cells were cultured in EMEM (ATCC, Cat. # 30-2003) medium with 10% fetal bovine serum (GE healthcare Life Sciences, Cat. # SH30071.03), and 1% Pen/Strep (Gibco, Cat. # 15140-122). Cells were seeded in the assay plate and incubated at 37 C with 5% CO2 for 20 hours. Compounds were added to cells and incubated for one hour before addition of ZIKV MR766 strain solution to cells (MOI = 0.5). After an incubation at 37 C for 24 hours, the reagent mixture of TR-FRET ZIKV NS1 assay using two anti-ZIKV NS1 antibodies was added to assay plates. The TR-FRET signals in assay plates were measured using an Envision plate reader (PerkinElmer). Data were normalized by using the cell-containing wells without ZIKV as a negative control (0% NS-1) and wells containing ZIKV infected cells as a positive control (100% NS-1 level).

Point of comparison: CCCCCCOc1ccccc1C(N)=O, “activity change, negative = inhibition” value -16.1%. Against it:
- CN1C2CC(OC(=O)[C@H](CO)c3ccccc3)CC1C1OC12 (stereo not given in full) — higher, -9.89%
- N[C@H](CCCP(=O)(O)O)C(=O)O — lower, -23%
- O=C(O)Cc1ccc2c(c1)C(=O)c1ccccc1CO2 — higher, -3.07%
- NC(CCCP(=O)(O)O)C(=O)O (stereo not given) — higher, -9.95%
- CCOC(=O)c1ccccc1O — higher, -6.06%
- CCCN(CC1CC1)c1nc(C)nc(Nc2c(Cl)cc(Cl)cc2Cl)c1Cl — higher, 3.62%
- Cc1[nH]cnc1CN1CCc2c(c3ccccc3n2C)C1=O — higher, 0.116%
- CCNc1nc2c(ncn2[C@H]2C[C@H](O)[C@@H](CO)O2)c(=O)[nH]1 — higher, 2.53%
- NS(=O)(=O)c1ccc(-n2nc(C(F)(F)F)cc2-c2ccc(Cl)cc2)cc1 — higher, -4.28%
- CC(C(=O)O)c1ccc(C(=O)c2cccs2)cc1 (stereo not given) — higher, 3.46%
- Fc1cccc(/C=N/N=C/c2cccc(F)c2)c1 — higher, -6%
- O=S(=O)(c1cccc2c(I)cccc12)N1CCCNCC1 — higher, 142%
- Cn1ncc(S(=O)(=O)Cc2ccccc2)c(Br)c1=O — lower, -24.2%
- O=C(Nc1ccc2c(c1)CCN(Cc1ncn[nH]1)C2)c1ccccc1-c1ccc(C(F)(F)F)cc1 — higher, -15.4%
- O=c1cc(-c2ccccc2)oc2c(O)c(O)ccc12 — higher, 10.4%
- CSc1nc(N)c2ncn([C@@H]3O[C@H](COP(=O)(O)OP(=O)(O)OP(=O)(O)O)[C@@H](O)[C@H]3O)c2n1 — higher, 0.821%
- CC1OC1P(=O)(O)O (stereo not given) — higher, -4.18%
- C/C(=N\O)c1ccc(OCC(=O)N2CCCCC2)cc1 — higher, -4.39%
- CS(=O)(=O)c1ccc(-n2nc(C(F)(F)F)cc2-c2ccc(F)cc2)cc1 — higher, 0.488%
- COc1ccc(-c2cc(=S)ss2)cc1 — higher, 7.96%
- O=C1NC(=O)/C(=C/c2ccc(-c3ccc(F)cc3O)o2)S1 — higher, 4.48%
- Brc1c(Br)c(Br)c2n[nH]nc2c1Br — higher, 16.8%
- CC1(C)CCC=[N+]1[O-] — higher, -12.3%
- C#C[C@]1(O)CC[C@H]2[C@@H]3CCC4=Cc5oncc5CC4(C)[C@H]3CCC21C (stereo not given in full) — higher, 17.2%
- N#C/C(=C\c1ccc(-c2cc(Cl)ccc2Cl)o1)C(=O)Nc1cccc2ncccc12 — higher, 10.9%
- C=CC(N)CCC(=O)O (stereo not given) — higher, -4.52%
- CC(=O)SCC[N+](C)(C)C — higher, 1.95%
- Cc1c(N)c(=O)n(-c2ccccc2)n1C — higher, -15.3%
- Cc1c(C(=O)O)c(O)cc2c1C(=O)c1c(O)c([C@@H]3O[C@H](CO)[C@@H](O)[C@H](O)[C@H]3O)c(O)c(O)c1C2=O — higher, 29.9%
- CN[C@H](CC(C)C)C(=O)N[C@H]1C(=O)N[C@@H](CC(N)=O)C(=O)N[C@H]2C(=O)N[C@H]3C(=O)N[C@H](C(=O)N[C@H](C(=O)O)c4cc(O)cc(O)c4-c4cc3ccc4O)[C@H](O)c3ccc(c(Cl)c3)Oc3cc2cc(c3O[C@@H]2O[C@H](CO)[C@@H](O)[C@H](O)[C@H]2O[C@H]2C[C@](C)(N)[C@H](O)[C@H](C)O2)Oc2ccc(cc2Cl)[C@H]1O — higher, -4.93%
- CCCCCCCCCCCCOCCO — higher, 2.17%
- Cc1c(Nc2ncccc2C(=O)O)cccc1C(F)(F)F — higher, 22.5%
- CC(C)(C)c1nnc(NS(=O)(=O)c2ccc(N)cc2)s1 — higher, -0.153%
- CCCC(=O)OC[C@@H](OC(=O)CCC)[C@@H](OC(=O)CCC)[C@H](Cn1c2nc(=O)[nH]c(=O)c-2nc2cc(C)c(C)cc21)OC(=O)CCC — higher, 21.5%
- C[N+]1(C)[C@@H]2CC(OC(=O)[C@H](CO)c3ccccc3)C[C@H]1[C@@H]1O[C@@H]12 (stereo not given in full) — higher, -10%
- N=c1ccn2c(n1)O[C@H]1[C@H](O)[C@@H](CO)O[C@H]12 — higher, 27.7%

For c1ccc2sc(SSc3nc4ccccc4s3)nc2c1, the “activity change, negative = inhibition” value was 8.94% [at 20.1 µM].

For CN1CC(=O)N/C1=N/C(=O)Nc1cccc(Cl)c1, the Potency was “inactive”.

For Nc1nc2ccc([N+](=O)[O-])cc2s1, the “activity change, negative = inhibition” value was -5.8% [at 92.8 µM].
